Outcome and AC50 data for 34 molecules are collected here from PubChem BioAssay (EPA / NIEHS).

Molecules are shown by their SMILES. Results filed as inconclusive are left out. Activity calls are given as the source filed them. The calls were made as follows: active = hit-call score of the fitted dose curve at least 0.9, where 1 is the maximum; inconclusive = response in the unintended direction; inactive = score below 0.9.

Test [1] has as its target human Peroxisome Proliferator-activated Receptor alpha (PPARa), PPARA (gene 5465) (UniProt Q07869). The test can be described thus: ATG_PPARa_TRANS: Attagene TRANS-FACTORIAL HepG2 Assay for human Peroxisome Proliferator-activated Receptor alpha (PPARa) (AID 2283001).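 As to AC50: potency for gain of reporter signal over DMSO so agonist or activator.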 The method, boiled down: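 Reporter transcripts quantified by RT-PCR plus capillary electrophoresis after 24 h treatment, fitted upward relative to DMSO. Cells: human HepG2 transiently carrying multiple GAL4-UAS reporter units driven by NR-Gal4 chimeras.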

The target of test [2] is human Peroxisome Proliferator-activated Receptor delta (PPARd), PPARD (gene 5467) (UniProt Q03181). Description: ATG_PPARd_TRANS: Attagene TRANS-FACTORIAL HepG2 Assay for human Peroxisome Proliferator-activated Receptor delta (PPARd) (AID 2283002). In short, it runs like this:
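Transient HepG2 transfection (multiple GAL4-UAS RTUs, chimeric receptor-Gal4); 24 h dosing; total RNA → oligo(dT) RT → PCR → 6-FAM primer extension → HpaI cut → CE. Positive direction vs DMSO.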

Test [3] has as its target Peroxisome proliferator-activated receptor gamma (Homo sapiens) (UniProt P37231). The test can be described thus: ATG_PPARg_TRANS: Attagene TRANS-FACTORIAL HepG2 Assay for human Peroxisome Proliferator-activated Receptor-gamma (PPARg) (AID 2283007). In short, it runs like this: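 Chimeric NR-Gal4 transactivation is measured in transiently transfected HepG2 cells by reporter mRNA induction at 24 h. Detection uses RT-PCR with fluorescent labelling and capillary electrophoresis; DMSO defines baseline.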

Test [4] addresses Nuclear receptor subfamily 1 group I member 2 (Homo sapiens) (UniProt O75469). The test can be described thus: ATG_PXR_TRANS: Attagene TRANS-FACTORIAL HepG2 Assay for human Pregnane X Receptor (PXR) (AID 2283008). The method, boiled down: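 Trans-factorial format: exogenous NR-Gal4 fusion activity, not endogenous factor, in transfected human HepG2 liver cells. After 24 h dosing, RNA isolated, reverse-transcribed, amplified and resolved by capillary electrophoresis; induction scored versus DMSO.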

Test [5] concerns the target human RAR-related Orphan Receptor beta (RORb), RORB (gene 6096) (UniProt Q92753). The test can be described thus: ATG_RORb_TRANS: Attagene TRANS-FACTORIAL HepG2 Assay for human RAR-related Orphan Receptor beta (RORb) (AID 2283010). In short, it runs like this:
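Transfect HepG2 with multiple GAL4-UAS reporter transcription units; dose chemicals for 24 h; isolate RNA, reverse-transcribe and PCR-amplify reporter sequences; label, digest and resolve fragments by capillary electrophoresis; fit increases relative to DMSO.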

The target in test [6] is human Thyroid Receptor alpha (THRa1), THRA (gene 7067) (UniProt P10827). Description: ATG_THRa1_TRANS: Attagene TRANS-FACTORIAL HepG2 Assay for human Thyroid Receptor alpha (THRa1) (AID 2283014). The method, boiled down:
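Measured here is mRNA from a GAL4-UAS reporter in transfected HepG2 cells carrying a Gal4-fused receptor, 24 h post-dose. DMSO served as negative control and baseline.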

In test [7] the target is Retinoic acid receptor RXR-alpha (Homo sapiens) (UniProt P19793). The test can be described thus: ATG_RXRa_TRANS: Attagene TRANS-FACTORIAL HepG2 Assay for human Retinoid X Receptor alpha (RXRa) (AID 2283012). In short, it runs like this:
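Measures exogenous chimeric NR-GAL4 activity in transfected HepG2 liver cells after 24 h of dosing. Induced reporter mRNA was detected by RT-PCR with capillary electrophoresis, and gain of signal was analysed against DMSO.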

Test [8] addresses human Retinoid X Receptor beta (RXRb), RXRB (gene 6257) (UniProt P28702). Description: ATG_RXRb_TRANS: Attagene TRANS-FACTORIAL HepG2 Assay for human Retinoid X Receptor beta (RXRb) (AID 2283013). The method, boiled down: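 Chimeric receptor-Gal4 activity was assessed in transiently transfected human HepG2 cells after 24 h exposure. Transcripts from GAL4-UAS reporters were quantified by fluorescent RT-PCR and capillary electrophoresis, with DMSO as negative control and baseline.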

Test [9] addresses human RAR-related Orphan Receptor gamma (RORg), RORC (gene 6097) (UniProt P51449). Description: ATG_RORg_TRANS: Attagene TRANS-FACTORIAL HepG2 Assay for human RAR-related Orphan Receptor gamma (RORg) (AID 2283011). In short, it runs like this:
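Chimeric RORg-Gal4 transactivation in transfected HepG2; 24 h exposure; RT-PCR/capillary electrophoresis readout of reporter mRNA, DMSO baseline.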

For test [10], the target named is human Retinoic Acid Receptor gamma (RARg), RARG (gene 5916) (UniProt P13631). Description: ATG_RARg_TRANS: Attagene TRANS-FACTORIAL HepG2 Assay for human Retinoic Acid Receptor gamma (RARg) (AID 2283009). In short, it runs like this:
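TRANS format measured activity of exogenous NR-GAL4 fusion (RARg) in transfected HepG2 liver cells after 24 h dosing. Induced reporter RNA was detected by RT-PCR/capillary electrophoresis fluorescence, analysed in the positive direction against DMSO.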

Chain of Nuclear receptor subfamily 1 group I member 2 (Homo sapiens) (O75469 whole entry, looked up, the tested form may be a part): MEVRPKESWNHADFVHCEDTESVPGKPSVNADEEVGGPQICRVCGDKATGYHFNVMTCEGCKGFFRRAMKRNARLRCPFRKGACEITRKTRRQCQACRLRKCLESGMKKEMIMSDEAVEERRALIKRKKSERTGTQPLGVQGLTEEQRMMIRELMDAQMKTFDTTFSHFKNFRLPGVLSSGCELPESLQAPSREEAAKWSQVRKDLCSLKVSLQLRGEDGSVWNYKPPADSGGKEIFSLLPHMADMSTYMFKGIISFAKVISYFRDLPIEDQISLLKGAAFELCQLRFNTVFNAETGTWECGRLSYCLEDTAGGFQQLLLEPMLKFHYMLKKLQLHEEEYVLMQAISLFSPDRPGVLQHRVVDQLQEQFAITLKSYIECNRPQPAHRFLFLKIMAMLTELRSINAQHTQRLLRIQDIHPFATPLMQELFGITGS
Chain of Peroxisome proliferator-activated receptor gamma (Homo sapiens) (P37231 whole entry, looked up, the tested form may be a part): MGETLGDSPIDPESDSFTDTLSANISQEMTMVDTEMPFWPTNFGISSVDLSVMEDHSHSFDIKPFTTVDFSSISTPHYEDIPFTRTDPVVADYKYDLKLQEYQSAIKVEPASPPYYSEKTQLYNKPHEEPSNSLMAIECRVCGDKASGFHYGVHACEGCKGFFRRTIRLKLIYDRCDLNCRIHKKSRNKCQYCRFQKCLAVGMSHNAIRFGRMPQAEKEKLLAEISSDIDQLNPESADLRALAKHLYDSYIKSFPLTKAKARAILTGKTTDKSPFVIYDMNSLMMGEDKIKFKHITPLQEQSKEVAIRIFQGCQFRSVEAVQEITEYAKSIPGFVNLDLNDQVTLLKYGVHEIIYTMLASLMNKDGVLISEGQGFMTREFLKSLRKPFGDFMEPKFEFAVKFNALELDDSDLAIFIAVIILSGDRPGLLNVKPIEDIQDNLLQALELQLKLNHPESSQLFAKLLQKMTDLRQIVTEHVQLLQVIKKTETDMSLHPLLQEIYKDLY
Chain of human Peroxisome Proliferator-activated Receptor delta (PPARd), PPARD (gene 5467) (Q03181 whole entry, looked up, the tested form may be a part): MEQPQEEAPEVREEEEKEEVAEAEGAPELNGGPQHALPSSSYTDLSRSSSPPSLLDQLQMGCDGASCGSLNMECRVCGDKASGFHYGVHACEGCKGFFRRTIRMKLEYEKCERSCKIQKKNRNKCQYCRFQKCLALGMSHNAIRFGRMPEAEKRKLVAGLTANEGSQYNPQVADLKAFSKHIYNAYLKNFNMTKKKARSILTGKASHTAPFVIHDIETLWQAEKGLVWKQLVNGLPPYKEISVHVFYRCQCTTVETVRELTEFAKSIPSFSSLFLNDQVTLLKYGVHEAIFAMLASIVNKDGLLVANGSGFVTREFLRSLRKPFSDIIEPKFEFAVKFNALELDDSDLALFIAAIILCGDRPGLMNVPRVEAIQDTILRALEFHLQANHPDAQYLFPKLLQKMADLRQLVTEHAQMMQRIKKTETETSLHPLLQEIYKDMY
Chain of Retinoic acid receptor RXR-alpha (Homo sapiens) (P19793 whole entry, looked up, the tested form may be a part): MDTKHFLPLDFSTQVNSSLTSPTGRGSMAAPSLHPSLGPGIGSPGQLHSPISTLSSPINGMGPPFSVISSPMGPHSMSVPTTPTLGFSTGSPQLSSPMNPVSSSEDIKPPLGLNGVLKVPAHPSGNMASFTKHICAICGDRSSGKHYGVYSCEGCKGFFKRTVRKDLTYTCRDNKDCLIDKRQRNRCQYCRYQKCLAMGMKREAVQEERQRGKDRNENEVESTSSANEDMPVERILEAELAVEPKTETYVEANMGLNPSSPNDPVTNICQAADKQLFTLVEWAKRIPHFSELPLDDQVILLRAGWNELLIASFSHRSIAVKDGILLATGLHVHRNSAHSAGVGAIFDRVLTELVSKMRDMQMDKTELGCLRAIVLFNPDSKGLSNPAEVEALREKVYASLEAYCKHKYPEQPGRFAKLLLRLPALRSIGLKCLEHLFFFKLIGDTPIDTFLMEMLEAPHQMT
Chain of human Peroxisome Proliferator-activated Receptor alpha (PPARa), PPARA (gene 5465) (Q07869 whole entry, looked up, the tested form may be a part): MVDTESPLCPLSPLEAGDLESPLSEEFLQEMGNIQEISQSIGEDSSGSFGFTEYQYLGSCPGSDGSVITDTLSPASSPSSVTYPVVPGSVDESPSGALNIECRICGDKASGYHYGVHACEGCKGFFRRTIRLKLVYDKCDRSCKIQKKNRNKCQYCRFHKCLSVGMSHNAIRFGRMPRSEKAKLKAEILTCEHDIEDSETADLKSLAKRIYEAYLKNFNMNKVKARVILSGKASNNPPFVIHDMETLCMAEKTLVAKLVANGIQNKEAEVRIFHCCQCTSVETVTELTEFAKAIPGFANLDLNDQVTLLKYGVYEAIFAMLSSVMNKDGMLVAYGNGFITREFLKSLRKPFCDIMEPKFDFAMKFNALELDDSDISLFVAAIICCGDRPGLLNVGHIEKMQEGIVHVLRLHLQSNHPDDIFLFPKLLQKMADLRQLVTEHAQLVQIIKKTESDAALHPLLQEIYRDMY
Chain of human Thyroid Receptor alpha (THRa1), THRA (gene 7067) (P10827 whole entry, looked up, the tested form may be a part): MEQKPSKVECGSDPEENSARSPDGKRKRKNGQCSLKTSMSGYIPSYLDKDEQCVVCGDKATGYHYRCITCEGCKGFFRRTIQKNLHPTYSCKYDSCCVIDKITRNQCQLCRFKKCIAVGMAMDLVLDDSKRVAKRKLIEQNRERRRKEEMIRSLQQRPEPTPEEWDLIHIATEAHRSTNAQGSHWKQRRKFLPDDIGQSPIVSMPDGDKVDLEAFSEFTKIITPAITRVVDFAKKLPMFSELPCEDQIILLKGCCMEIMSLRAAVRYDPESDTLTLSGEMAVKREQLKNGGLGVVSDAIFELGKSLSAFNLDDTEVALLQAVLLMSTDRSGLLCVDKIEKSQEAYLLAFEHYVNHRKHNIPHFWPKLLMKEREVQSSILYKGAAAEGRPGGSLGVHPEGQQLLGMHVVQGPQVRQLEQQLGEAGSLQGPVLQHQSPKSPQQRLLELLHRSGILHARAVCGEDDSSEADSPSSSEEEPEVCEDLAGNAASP
Chain of human RAR-related Orphan Receptor gamma (RORg), RORC (gene 6097) (P51449 whole entry, looked up, the tested form may be a part): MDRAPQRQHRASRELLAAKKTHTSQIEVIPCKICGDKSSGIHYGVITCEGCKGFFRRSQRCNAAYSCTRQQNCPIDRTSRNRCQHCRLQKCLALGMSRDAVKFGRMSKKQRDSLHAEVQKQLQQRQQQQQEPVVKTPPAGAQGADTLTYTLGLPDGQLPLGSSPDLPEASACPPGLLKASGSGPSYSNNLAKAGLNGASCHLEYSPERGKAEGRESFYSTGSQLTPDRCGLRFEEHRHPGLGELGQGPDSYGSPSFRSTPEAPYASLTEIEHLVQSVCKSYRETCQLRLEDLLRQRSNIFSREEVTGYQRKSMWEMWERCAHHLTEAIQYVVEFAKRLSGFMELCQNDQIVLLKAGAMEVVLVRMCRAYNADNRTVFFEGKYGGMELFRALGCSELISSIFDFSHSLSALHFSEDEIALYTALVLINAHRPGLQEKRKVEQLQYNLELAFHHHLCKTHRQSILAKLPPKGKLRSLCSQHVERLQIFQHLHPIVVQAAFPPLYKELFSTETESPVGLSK
Chain of human Retinoid X Receptor beta (RXRb), RXRB (gene 6257) (P28702 whole entry, looked up, the tested form may be a part): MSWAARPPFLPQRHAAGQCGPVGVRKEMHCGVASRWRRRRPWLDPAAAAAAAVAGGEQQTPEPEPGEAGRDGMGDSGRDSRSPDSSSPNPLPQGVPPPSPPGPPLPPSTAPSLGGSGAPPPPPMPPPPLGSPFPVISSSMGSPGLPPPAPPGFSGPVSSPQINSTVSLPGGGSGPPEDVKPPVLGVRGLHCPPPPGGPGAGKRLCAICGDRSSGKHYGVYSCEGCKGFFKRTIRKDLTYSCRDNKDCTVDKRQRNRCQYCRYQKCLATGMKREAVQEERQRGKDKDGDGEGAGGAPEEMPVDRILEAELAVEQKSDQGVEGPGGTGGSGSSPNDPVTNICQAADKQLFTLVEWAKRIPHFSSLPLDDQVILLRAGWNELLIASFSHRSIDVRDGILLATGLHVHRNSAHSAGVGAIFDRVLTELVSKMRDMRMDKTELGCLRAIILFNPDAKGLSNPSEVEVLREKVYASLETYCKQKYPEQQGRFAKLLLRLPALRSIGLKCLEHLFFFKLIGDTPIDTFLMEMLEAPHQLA
Chain of human RAR-related Orphan Receptor beta (RORb), RORB (gene 6096) (Q92753 whole entry, looked up, the tested form may be a part): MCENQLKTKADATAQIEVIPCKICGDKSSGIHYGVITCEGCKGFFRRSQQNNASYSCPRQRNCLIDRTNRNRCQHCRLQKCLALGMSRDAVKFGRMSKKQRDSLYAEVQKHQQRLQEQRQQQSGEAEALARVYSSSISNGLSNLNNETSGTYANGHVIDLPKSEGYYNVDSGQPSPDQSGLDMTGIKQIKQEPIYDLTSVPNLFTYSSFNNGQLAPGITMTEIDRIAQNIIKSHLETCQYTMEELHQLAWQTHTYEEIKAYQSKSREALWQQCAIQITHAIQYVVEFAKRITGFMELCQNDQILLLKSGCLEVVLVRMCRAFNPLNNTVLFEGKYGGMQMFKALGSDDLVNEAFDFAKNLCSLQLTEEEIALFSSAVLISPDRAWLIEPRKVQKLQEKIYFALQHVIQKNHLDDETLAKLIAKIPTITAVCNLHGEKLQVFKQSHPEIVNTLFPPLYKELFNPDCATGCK
Chain of human Retinoic Acid Receptor gamma (RARg), RARG (gene 5916) (P13631 whole entry, looked up, the tested form may be a part): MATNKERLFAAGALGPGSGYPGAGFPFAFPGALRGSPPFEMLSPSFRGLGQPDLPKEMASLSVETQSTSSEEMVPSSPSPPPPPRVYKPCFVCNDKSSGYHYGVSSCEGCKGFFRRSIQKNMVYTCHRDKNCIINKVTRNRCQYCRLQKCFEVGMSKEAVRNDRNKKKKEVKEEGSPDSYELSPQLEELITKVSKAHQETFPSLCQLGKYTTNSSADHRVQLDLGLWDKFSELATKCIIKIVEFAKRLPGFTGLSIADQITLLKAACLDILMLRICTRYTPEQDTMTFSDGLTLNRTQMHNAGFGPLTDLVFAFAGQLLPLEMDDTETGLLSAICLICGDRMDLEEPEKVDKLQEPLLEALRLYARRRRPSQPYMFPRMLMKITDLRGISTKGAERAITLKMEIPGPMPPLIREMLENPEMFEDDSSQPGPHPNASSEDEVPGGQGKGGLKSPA

For `NC(=O)Nc1ccc(Cl)cc1`, the result in test [1], in test [2], in test [3], in [4], in [5] and in test [6] was inactive.
For the molecule `C=C(C)C(=O)OCc1ccccc1`, the outcome in [1], in test [2], in test [3], in [4], in test [7] and in [8] was inactive. Moreover, the molecule was classed as inactive in [6].
By AC50 is commonly meant the midpoint of the concentration-response curve, whichever way the signal moves. Turning to `C=CCOc1nc(OCC=C)nc(OCC=C)n1`, the molecule was classed as inactive in test [1], in test [2], in test [7] and in test [6]. Also, the AC50 in [3] was 61.4 µM (active); in [4] it was 14.9 µM (active); in [8], 81 µM (active).
`COC(=O)Cc1cccc2ccccc12`: the molecule was classed as inactive in test [1], in test [2], in [4] and in [7]. Moreover, the AC50 in [3] was 66.5 µM (active); in test [8] it was 55.2 µM (active).
For the molecule `CNCCCC12CCC(c3ccccc31)c1ccccc12`, the molecule was called inactive in [1], in test [2], in test [3], in test [4] and in test [7].
For `CN(C)CCOCCN(C)C`, the molecule was classed as inactive in [1], in test [2], in test [4] and in test [5].
`Clc1ccc2c(c1)C(N1CCNCC1)=Nc1ccccc1O2`: the AC50 was 53.9 µM (active) in test [1], 52.9 µM (active) in test [2], 44.1 µM (active) in [4] and 55.3 µM (active) in test [8]. The outcome in test [3] and in test [7] was inactive.
For the molecule `CCC/C=C/C=O`, the outcome in [1], in test [2], in test [4] and in test [7] was inactive. Also, the AC50 in test [3] is 27.7 µM (active).
For the molecule `Cc1cccc(Nc2ccccc2C(=O)O)c1C`, the results for the AC50 in [1], in [2] and in test [3] were 14.5 µM (active), 77.8 µM (active) and 12.6 µM (active), respectively. Further, the molecule was classed as inactive in test [4], in [7], in test [8] and in test [6].
`C=CC(C)(O)CCC=C(C)CCC=C(C)C` (stereo not given): the call in [1] and in test [2] was inactive. The AC50 in [3] is 32.6 µM (active); in test [4], 3.93 µM (active); in test [8] it was 27.3 µM (active).
With `COc1cc2ncnc(Nc3cccc(Cl)c3)c2cc1OC`, the molecule was called inactive in [1], in test [2], in test [3], in test [4], in test [7] and in test [6].
Regarding `CCCCCCCCCCCCCOS(=O)(=O)O`, the figures for the AC50 in test [1], in test [3] and in [8] were 3.35 µM (active), 12 µM (active) and 12.9 µM (active), respectively. In addition, the outcome in test [2], in [4] and in [9] was inactive.
Consider `C[C@H]1C[C@H]2[C@@H]3CCC4=CC(=O)C=C[C@]4(C)[C@@]3(F)[C@@H](O)C[C@]2(C)[C@@]1(O)C(=O)COP(=O)(O)O`, for which the result in test [1], in test [2], in [3], in test [4], in test [7] and in [8] was inactive.
Turning to `N#Cc1ccccc1`, the outcome in [1], in test [2], in [3], in [4], in [9] and in test [7] was inactive.
Take `CC(C)c1cccc(O)c1`: the call in [1], in [2], in test [3], in [4] and in [6] was inactive.
Take `CC(CCO)CCc1ccccc1` (stereo not given): the outcome in test [1], in [2], in [3], in test [7], in test [8] and in test [6] was inactive. Moreover, the half-maximal activity concentration (AC50) in test [4] is 48.2 µM (active).
For `Cc1ccc(S)cc1`, the call in test [1], in test [2], in test [4] and in test [7] was inactive. Also, the AC50 in [3] was 22.8 µM (active).
Take `CCCC/C=C\CCCCCCCCCC=O`: the result in test [1], in [2], in test [3] and in [4] was inactive. Moreover, the AC50 in [8] was 6.07 µM (active).
On to `O=C(O)c1snc(Cl)c1Cl`, for which the molecule was called inactive in test [1], in test [2], in test [4], in test [7] and in [8]. Besides, the half-maximal activity concentration (AC50) in [3] is 25.3 µM (active).
With `CCCCCCCCCCC(CO)CCCCCCCC` (stereo not given), the call in [1], in test [2], in test [3], in test [4], in test [5] and in test [6] was inactive.
Consider `O=C[C@@H](O)[C@H](O)[C@H](O)CO`, for which the call in [1], in test [2], in [3], in [10], in test [5] and in [7] was inactive. Moreover, the result in test [6] was inactive.
Regarding `CC(CCO)CCCC(C)(C)O` (stereo not given), the call in test [1], in test [2], in test [3], in test [4], in test [9] and in test [7] was inactive. In test [6], the result was inactive.
As to `CCC(=O)OCCC(C)CCC=C(C)C` (stereo not given), the molecule was classed as inactive in [1], in [2], in [3], in test [4], in test [7] and in test [8].
For the molecule `Clc1cccc(Cl)n1`, the molecule was called inactive in test [1], in test [2], in test [3], in test [4], in [7] and in [8]. Further, in [6], the outcome was inactive.
Regarding `CCCCCCCCCCCCN(CCCCCCCCCCCC)CCCCCCCCCCCC`, the molecule was called inactive in test [1], in test [2], in [3], in test [4], in [5] and in [8]. The outcome in [6] was inactive.
For `CCCCCCCCC`, the call in test [1], in test [2], in [3] and in test [6] was inactive.
For the molecule `CCCCCCCCCCCCSC`, the call in test [1], in [2], in test [3], in [4], in test [9] and in [6] was inactive. For the same molecule, the AC50 in [8] is 100 µM (active).
As to `CCCCOCCOCCSC#N`, the call in test [1], in [2], in test [9], in [7] and in test [8] was inactive. The values for the AC50 in test [3] and in [4] were 19.8 µM (active) and 3.36 µM (active), respectively.
For the molecule `CCCc1c(OCCCOc2ccc(OCC(=O)O)cc2)ccc(C(C)=O)c1O`, the concentration at half-maximal activity (AC50) in test [1] is 0.322 µM (active); in test [2], 0.0841 µM (active); in test [3], 0.195 µM (active); in test [4], 26.6 µM (active); in [8], 8.03 µM (active). Moreover, the molecule was called inactive in test [7] and in test [6].
Regarding `O=Cc1ccc(Cl)c([N+](=O)[O-])c1`, the molecule was called inactive in test [1], in test [2], in test [9], in test [7] and in [6]. Further, the AC50 in test [3] is 100 µM (active).
With `CC(C=O)Cc1ccc(C(C)C)cc1` (stereo not given), in test [1], the AC50 was 49.1 µM (active). Also, the outcome in test [2], in [3], in test [4], in test [7] and in [8] was inactive.
Regarding `Cc1ccc(C(=O)c2cc(O)c(O)c([N+](=O)[O-])c2)cc1`, the molecule was called inactive in [1], in [2], in test [4], in test [7], in [8] and in test [6]. For the same molecule, the AC50 in test [3] is 17.5 µM (active).
`CCCCCCCCCCCCCCCC(=O)OC[C@H](O)[C@H]1OC(=O)C(O)=C1O`: the outcome in [1], in [2], in test [3], in [9], in test [7] and in test [8] was inactive. Moreover, in test [6], the molecule was called inactive.
Regarding `O=C(OCc1ccccc1)C(=O)OCc1ccccc1`, the molecule was classed as inactive in test [1], in [2], in [3] and in test [8].
